Measurements taken from PubChem BioAssay.
Results filed as inconclusive are left out. Calls of active or inactive are those of the source. Unless noted, no cut-off is given here; in the data, nearly all actives have AC50 up to about 26 µM.

How the values were obtained:
[1] = viability loss in pontine glioma line – cell-based, SU-DIPG-XVII, MIPE5.0, CellTiter-Glo, qHTS, dose response (AID 1347060); details: CellTiter-Glo ATP luminescence;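 note: cells exposed to compound for 48 hours before viability readout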
[2] = viability loss in pontine glioma line – cell-based, SU-DIPG-XIII, MIPE5.0, CellTiter-Glo, qHTS, dose response (AID 1347064; cut-off not given, nearly all actives have AC50 up to about 23 µM;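 for AC50: cells exposed to compound for 48 hours before the viability read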); details: CellTiter-Glo ATP luminescence
[3] = viability loss in pontine glioma line – cell-based, SU-DIPG-XXV, MIPE5.0, CellTiter-Glo, qHTS, dose response (AID 1347065); details: CellTiter-Glo ATP luminescence;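 note: cells exposed to compound for 48 hours before ATP readout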
[4] = JHH-DIPG-1 glioma cell viability, MIPE5.0 library, CellTiter-Glo luminescence, qHTS (AID 1347067); details: JHH-DIPG-1 glioma viability, CellTiter-Glo ATP luminescence;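 note: cells exposed to compound for 48 hours before readout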

Measured: AC50

COCCNCc1ccc(-c2cc3nccc(Oc4ccc(NC(=O)C5(C(=O)Nc6ccc(F)cc6)CC5)cc4F)c3s2)nc1
active: [1] 7.42 µM | [2] 5.25 µM | [3] 4.68 µM | [4] 8.33 µM

CCCc1cc(C(=O)N[C@H](Cc2ccc(-c3cccc(OC(F)(F)F)c3)nc2)C(=O)N[C@@H]2CCNC2)sc1C
active: [1] 23.5 µM | [2] 16.6 µM | [3] 20.9 µM | [4] 10.5 µM

CCCCNc1ncc(-c2ccc(CN3CCOCC3)cn2)c(NC2CCC(O)CC2)n1 (centres undefined)
active: [1] 2.57 µM | [3] 1.82 µM
inactive: [2]

Cc1ccc(NC(=O)c2ccc3c(c2)OCCO3)cc1NC(=O)c1ccc2nc(OCCN3CCCC3)ccc2c1
active: [1] 0.129 µM | [2] 0.229 µM | [3] 0.0645 µM | [4] 0.204 µM

O=c1cc(N2CCOCC2)oc2c(-c3ccc4c(c3)OCCO4)csc12
active: [1] 5.25 µM | [2] 6.61 µM | [3] 8.33 µM | [4] 7.42 µM
